# PubChem BioAssay (Tox21)
# Results filed as inconclusive are left out. Entries that show only a call come without a potency. Activity calls are given as the source filed them. Unless noted, the call rests on the fitted dose curve; in most records, active means well fitted curve in the direction sought with a large enough effect in the repeat runs; inconclusive means weak or mixed curves; inactive means flat fitted curve, though single readings scatter.
# Tested on: not listed separately
# Test: qHTS assay to test for compound auto fluorescence at 535 nm (green) in HepG2 cell free culture (AID 720686)
# Conditions: Cell-free medium, green autofluorescence 485/535 nm; series mostly up to 91.3 µM
Compound,outcome,"fluorescence, % of fluorescein control"
CCCCC(=O)O[C@]1(C(=O)CO)[C@H](C)C[C@H]2[C@@H]3CCC4=CC(=O)C=C[C@]4(C)[C@@]3(F)[C@@H](O)C[C@@]21C,inactive,–
CN1[C@@H]2CC[C@H]1CC(OC(=O)c1c[nH]c3ccccc13)C2 (stereo partly specified),inactive,–
O=C1CCCCC1C1CCCCC1 (stereo unspecified),inactive,–
Cc1cc2c(s1)Nc1ccccc1N=C2N1CCN(C)CC1,inactive,–
O=C1C=CC(=O)O1,inactive,–
O=C(O)c1ccccc1Nc1cc(Cl)ccc1C(=O)O,inactive,–
O=S(=O)(O)C(F)(F)F,inactive,–
CCCCC(CC)COC(=O)COc1cc(Cl)c(Cl)cc1Cl (stereo unspecified),inactive,–
OCCN(CCO)CCN(CCO)CCO,inactive,–
C1CSCCS1,inactive,–
CN1C(=O)CC(c2ccccc2)C1=O (stereo unspecified),inactive,–
NC1=NCC2c3ccccc3Cc3ccccc3N12 (stereo unspecified),inactive,–
COc1cc(Cl)ccc1Cl,inactive,–
OCCN1CCN(CCO)CC1,inactive,–
CCCCCCOc1ccc(N)cc1,inactive,–
CC(C)(C)c1cccc(O)c1,inactive,–
CC[C@H]1CC[C@H](NCc2cc3c(cc2OC)[C@H]2C[C@H]2C(=O)N3C)[C@H](c2ccccc2)N1,inactive,–
CCCCC1CCC(=O)O1 (stereo unspecified),inactive,–
O=C(C(Cl)Cl)N1CCOC12CCCCC2,inactive,–
CCC(=O)c1ccc2c(c1)N(CCCN(C)C)c1ccccc1S2,inactive,–
Oc1ccccc1C=NCc1ccccc1,inactive,–
CC(=O)OC1C2(C)CCC(C2)C1(C)C (stereo unspecified),inactive,–
OCc1c2ccccc2cc2ccccc12,inactive,–
CC/C=C\CCOC(=O)CCCCC,inactive,–
NC/C=C/C(=O)O,inactive,–
Cc1ccccc1C(=O)Nc1ccc(C(=O)N2CCCC(O)c3cc(Cl)ccc32)c(C)c1 (stereo unspecified),inactive,–
COc1cc(N)c(Cl)cc1C(=O)NC1CCN(Cc2ccccc2)CC1,–,-0.0056% [at 18.6 µM] (inactive)

# Tested on: not listed separately
# Test: qHTS assay to test for compound auto fluorescence at 460 nm (blue) in HepG2 cells (AID 720687)
# Conditions: autofluorescence 405/460 nm, 1 h; series mostly up to 91.3 µM
# How it was run: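 HepG2 cells in MEM with 10% FBS, attached overnight at 37 C, were exposed to compound or DMSO for 1 hr at 37 C, 5% CO2. Blue fluorescence was read at 405/460 nm, with triamterene as reference fluorophore.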
Compound,outcome,"fluorescence, % of fluorescent control"
CCCCC(=O)O[C@]1(C(=O)CO)[C@H](C)C[C@H]2[C@@H]3CCC4=CC(=O)C=C[C@]4(C)[C@@]3(F)[C@@H](O)C[C@@]21C,inactive,–
CN1[C@@H]2CC[C@H]1CC(OC(=O)c1c[nH]c3ccccc13)C2 (stereo partly specified),inactive,–
O=C1CCCCC1C1CCCCC1 (stereo unspecified),inactive,–
CC(C)(C)c1ccc(OC(=O)c2ccccc2O)cc1,inactive,–
Cc1cc2c(s1)Nc1ccccc1N=C2N1CCN(C)CC1,inactive,–
CCCCCCCCCC/C=C/C#N,inactive,–
O=C1C=CC(=O)O1,inactive,–
O=C(O)c1ccccc1Nc1cc(Cl)ccc1C(=O)O,inactive,–
CCCNC(C)C(=O)Nc1c(C)csc1C(=O)OC (stereo unspecified),–,0.025% [at 18.6 µM] (inactive)
O=S(=O)(O)C(F)(F)F,inactive,–
CCCCC(CC)COC(=O)COc1cc(Cl)c(Cl)cc1Cl (stereo unspecified),inactive,–
OCCN(CCO)CCN(CCO)CCO,inactive,–
C1CSCCS1,inactive,–
CN1C(=O)CC(c2ccccc2)C1=O (stereo unspecified),inactive,–
NC1=NCC2c3ccccc3Cc3ccccc3N12 (stereo unspecified),inactive,–
COc1cc(Cl)ccc1Cl,inactive,–
OCCN1CCN(CCO)CC1,inactive,–
CCCCCCOc1ccc(N)cc1,inactive,–

Compound,outcome,"fluorescence, % of fluorescent control"
CC(C)(C)c1cccc(O)c1,inactive,–
CC[C@H]1CC[C@H](NCc2cc3c(cc2OC)[C@H]2C[C@H]2C(=O)N3C)[C@H](c2ccccc2)N1,inactive,–
CCCCC1CCC(=O)O1 (stereo unspecified),inactive,–
O=C(C(Cl)Cl)N1CCOC12CCCCC2,inactive,–
CCC(=O)c1ccc2c(c1)N(CCCN(C)C)c1ccccc1S2,inactive,–
Oc1ccccc1C=NCc1ccccc1,inactive,–
CC(C)O,inactive,–
CC(=O)OC1C2(C)CCC(C2)C1(C)C (stereo unspecified),inactive,–
OCc1c2ccccc2cc2ccccc12,inactive,–
CC/C=C\CCOC(=O)CCCCC,inactive,–
NC/C=C/C(=O)O,inactive,–
COc1ccc2nc(NC(=O)Nc3ccccc3)sc2c1,inactive,–
Cc1ccccc1C(=O)Nc1ccc(C(=O)N2CCCC(O)c3cc(Cl)ccc32)c(C)c1 (stereo unspecified),inactive,–
CN(CCCN1c2ccccc2CCc2ccccc21)CC(=O)c1ccc(Cl)cc1,inactive,–
COC(=O)c1ccc2cc(C(=O)OC)ccc2c1,–,0.0678% [at 18.6 µM] (inactive)
CCC/C=C/CO,inactive,–
CCOC(=O)CS,inactive,–
COc1cc(N)c(Cl)cc1C(=O)NC1CCN(Cc2ccccc2)CC1,–,0.034% [at 18.6 µM] (inactive)

# Target: Glucocorticoid receptor (Homo sapiens) (UniProt P04150)
# Sequence (P04150 whole entry, looked up): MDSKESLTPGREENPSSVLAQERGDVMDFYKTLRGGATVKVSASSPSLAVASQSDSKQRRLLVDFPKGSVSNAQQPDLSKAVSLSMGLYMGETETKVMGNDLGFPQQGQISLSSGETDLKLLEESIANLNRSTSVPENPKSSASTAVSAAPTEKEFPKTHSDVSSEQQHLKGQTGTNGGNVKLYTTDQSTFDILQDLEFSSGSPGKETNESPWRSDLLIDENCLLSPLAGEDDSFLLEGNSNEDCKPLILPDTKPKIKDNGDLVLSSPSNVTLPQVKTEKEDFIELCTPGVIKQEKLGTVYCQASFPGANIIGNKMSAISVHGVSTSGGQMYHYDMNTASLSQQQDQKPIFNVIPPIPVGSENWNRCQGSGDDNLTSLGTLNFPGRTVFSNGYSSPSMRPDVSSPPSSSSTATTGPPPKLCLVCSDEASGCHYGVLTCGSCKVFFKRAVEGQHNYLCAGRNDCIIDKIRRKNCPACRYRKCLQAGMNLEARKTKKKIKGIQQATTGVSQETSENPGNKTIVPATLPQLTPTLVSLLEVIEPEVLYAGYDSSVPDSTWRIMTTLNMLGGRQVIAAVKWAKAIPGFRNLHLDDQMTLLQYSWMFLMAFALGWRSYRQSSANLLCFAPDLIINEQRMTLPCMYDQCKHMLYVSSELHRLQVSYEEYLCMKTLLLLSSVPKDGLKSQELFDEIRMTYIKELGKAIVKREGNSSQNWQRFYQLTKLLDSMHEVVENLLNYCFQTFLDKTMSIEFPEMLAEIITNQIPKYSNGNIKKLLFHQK
# Test: qHTS assay to identify small molecule agonists of the glucocorticoid receptor (GR) signaling pathway (AID 720691; active means well fitted activation curve with a large enough effect in the signal ratio in the repeat runs, not every such curve was filed as active; the % refers to the signal ratio)
# Conditions: GR-bla HeLa, beta-lactamase reporter ratio, 18 h; series mostly up to 62.4 µM
# How it was run: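 GR-bla HeLa cells (beta-lactamase reporter under glucocorticoid response element) were plated 4 h at 37 C/5% CO2, given compounds in DMSO, and incubated 18 h at 37 C. LiveBLAzer B/G FRET substrate was added for 2 h at room temperature, then fluorescence intensity read.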
row,Compound,Potency
1,O=C1CCCCC1C1CCCCC1 (stereo unspecified),inactive
2,CC(C)(C)c1ccc(OC(=O)c2ccccc2O)cc1,inactive
3,Cc1cc2c(s1)Nc1ccccc1N=C2N1CCN(C)CC1,inactive
4,O=C1C=CC(=O)O1,inactive
5,O=C(O)c1ccccc1Nc1cc(Cl)ccc1C(=O)O,inactive
6,O=S(=O)(O)C(F)(F)F,inactive
7,CCCCC(CC)COC(=O)COc1cc(Cl)c(Cl)cc1Cl (stereo unspecified),inactive
8,CN1C(=O)CC(c2ccccc2)C1=O (stereo unspecified),inactive
9,NC1=NCC2c3ccccc3Cc3ccccc3N12 (stereo unspecified),inactive
10,COc1cc(Cl)ccc1Cl,inactive
11,OCCN1CCN(CCO)CC1,inactive
12,CCCCCCOc1ccc(N)cc1,inactive
13,CC(C)(C)c1cccc(O)c1,inactive
14,CC[C@H]1CC[C@H](NCc2cc3c(cc2OC)[C@H]2C[C@H]2C(=O)N3C)[C@H](c2ccccc2)N1,inactive
15,CCCCC1CCC(=O)O1 (stereo unspecified),inactive
16,CCC(=O)c1ccc2c(c1)N(CCCN(C)C)c1ccccc1S2,inactive
17,Oc1ccccc1C=NCc1ccccc1,inactive
18,CC(=O)OC1C2(C)CCC(C2)C1(C)C (stereo unspecified),inactive
19,NC/C=C/C(=O)O,inactive
20,CN(CCCN1c2ccccc2CCc2ccccc21)CC(=O)c1ccc(Cl)cc1,inactive
21,COC(=O)c1ccc2cc(C(=O)OC)ccc2c1,inactive
22,CCC/C=C/CO,inactive
23,CCOC(=O)CS,inactive
